The campaign covered roughly 360,000 compounds. About 3,700 (1%) were called active. Another 2% or so got no clear call; they are omitted.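 How the source made its calls: active means normalized GFP-positive differentiation at or above the plate's own cutoff, the solvent-only control mean plus 3 SD; inconclusive means no clear call, values can overlap the other calls; inactive means the rest.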 What follows is part of a selection rich in actives, with near analogues and random picks from the rest.
Test: HoxA9-arrested leukemia cell differentiation promoters – flow cytometry, MLPCN library, primary screen (AID 624256);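 on GFP+ MAC1+ double positive: cells exposed to compound for four days before flow analysis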;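 on normalized GFP-positive differentiation: cells exposed to compound for four days before flow analysis; 0% = DMSO wells and 100% = fulvestrant positive control at 5 µM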
Details: ER-HoxA9 myeloid progenitors, lysozyme-GFP differentiation, at 10 µM; GFP+ MAC1+ double positive: measured here: differentiation confirmed by MAC1 staining, stronger effect = higher value; normalized GFP-positive differentiation: stronger effect = higher value

SMILES	GFP+ MAC1+ double positive [%]	outcome	normalized GFP-positive differentiation
Cc1ccc(Cc2c(-c3ccc(Cl)cc3)nc3c4ccccc4ccn23)cc1	0.4	inactive	–
CC1(C(=O)NS(=O)(=O)c2ccc(C#N)cc2)CCN1C(=O)CC1CCCC1 (centres undefined)	0.6	inactive	–
CC(=O)N1CCN(Cc2cc(=O)oc3cc(C)ccc23)CC1	1.6	inactive	–
O=C1Nc2ccc(Br)cc2/C1=N/N=C/C1=C(N2CCOCC2)C(=C\c2ccccc2)/CC1	0.4	inactive	–
CO[C@@H]1CN(C)C(=O)c2cc(NC(=O)C3CC3)ccc2OC[C@H](C)N(C(=O)CN2CCOCC2)C[C@@H]1C	1.2	inactive	–
CSc1ncccc1C(=O)Nc1ccc2c(c1)OCO2	1	inactive	–
CCc1nc2ccc(C(=O)Nc3cccc(OC)c3)cn2c1N(CCC(C)C)CCN(C)C	1.2	inactive	–
C=CCn1c2c(c3ccccc31)CCC2	1.4	inactive	–
O=C(NCC(O)c1nc2ccccc2[nH]1)c1ccc(Br)cc1 (centres undefined)	0.9	inactive	–
CCOC(=O)c1c(-c2ccccc2)oc2cc(Br)c(O)c(C=O)c12	0.5	inactive	–
CCCCn1c(N)c(N(CCOC)C(=O)c2cccc(S(=O)(=O)N3CCCCC3)c2)c(=O)[nH]c1=O	0.5	inactive	–
CCOC(=O)N1CCN(C(=O)c2ccc3c(=O)n(CCc4ccc(OC)c(OC)c4)c(=O)[nH]c3c2)CC1	6.8	–	56% (active)
Cc1ccc(-n2c(SCC(=O)Nc3ncc(Cl)cc3Cl)nc3ccccc32)cc1	11.5	–	162% (active)
C[C@H]1COc2cc(N3CCSCC3)ccc2S(=O)(=O)N1	0.8	inactive	–
CCCCCCCCN1C(=O)[C@H](CC(=O)NCc2cccc3ccccc23)C[C@@]2(C(=O)OC)CCCCC=C12	1.4	inactive	–
Cc1ccccc1S(=O)(=O)N1[C@@H](c2cccc(Cl)c2)C(C(=O)OC(C)(C)C)=CC[C@H]1c1ccc(Cl)cc1	0.4	inactive	–
Cc1ccc(S(=O)(=O)N(C)c2nc3ccccc3n3c(C(C)C)nnc23)cc1	2	–	94.1% (active)
Cc1ccc(NS(=O)(=O)c2cc3c(cc2Br)NC(=O)CO3)cc1C	2.1	inactive	–
COc1ccc(C(=O)C[n+]2ccc(C)cc2)cc1	0.2	inactive	–
CCOc1ccc(CCNC(=O)Nc2ccccc2)cc1OCC	0.6	inactive	–
CC(C)C[C@@H](COCc1ccc(Cl)cc1)N1CCN(C(=O)c2ccc(Cl)cc2Cl)CCC1=O	0.8	inactive	–
COc1cc(OC)cc(C2=Cc3ccccc3C(CC(=O)c3ccco3)N2c2ccc(-c3cnc(OC)nc3)cc2)c1 (centres undefined)	1	inactive	–

SMILES	GFP+ MAC1+ double positive [%]	outcome	normalized GFP-positive differentiation
COc1ccccc1C(=O)Nn1c(-c2cccs2)nc2ccccc2c1=O	0.5	inactive	–
CCN(CC)c1ccc([N+](=O)[O-])cc1C(=O)O	0.9	inactive	–
O=C(c1ccc(Oc2ccc(Cl)cc2)c([N+](=O)[O-])c1)N1CCCC1	0.9	inactive	–
C=CCOc1ccc(/C=C/C(=O)OCC(=O)NC(C)c2ccc(F)cc2)cc1 (centres undefined)	0.7	inactive	–
Cc1cccc(N2CCN(C(=O)c3cccc(S(=O)(=O)N4CCc5ccccc5C4)c3)CC2C)c1 (centres undefined)	7.3	–	31.5% (active)
Cc1cccc(C)c1NC(=O)C(c1cccc2ccccc12)n1c(=O)c(-c2ccco2)nc2ccccc21 (centres undefined)	3.2	inactive	–
CC1(C(=O)NCc2ccccc2)CSCC(=O)N1CCCn1ccnc1 (centres undefined)	4.4	inactive	–
O=C1CCNCCN1[C@H](CO)Cc1ccccc1	1.1	inactive	–
Cc1ccc2nc(NC(=O)C3CSC4(C)CCC(=O)N34)sc2c1 (centres undefined)	1.7	inactive	–
Cc1cc2nc(C)n(CCCNC(=O)Nc3ccccc3)c2cc1C	1.2	–	33% (active)
CCN1C[C@@H]2[C@@H]3C(=O)N(C)C(=O)[C@@H]3[C@](C)(C1=O)N2C(=O)c1ccccc1	10.9	–	43.5% (active)
O=C(N[C@@H](Cc1ccccc1)C(=O)OCc1ccccc1)c1nc[nH]c1C(=O)N[C@@H](Cc1ccccc1)C(=O)OCc1ccccc1	0.2	inactive	–
CN[C@H]1C[C@H]2c3cc(Oc4ccccc4C)ccc3CCN2C(=O)[C@H]1[C@H](C)O	0.2	inactive	–
CC1=C(C(N)=O)C(c2ccc3c(c2)OCO3)n2nc(-c3cccc(C)c3)nc2N1 (centres undefined)	2	–	8.9% (active)
Cc1ccc2cc(CN(c3ccc(C)c(C)c3)S(C)(=O)=O)c(=O)[nH]c2c1	0.3	inactive	–
COc1cccc(-c2noc(C3CCCN(C(=O)c4ccc(F)cc4)C3)n2)c1 (centres undefined)	1.2	inactive	–
COC(=O)C[n+]1cccc2ccccc21	1	–	236% (active)
COCCn1c(=S)[nH]c2cc(C(=O)NCCc3ccc(OC)c(OC)c3)ccc2c1=O	2.7	inactive	–
COC(=O)C[C@@H]1C=C[C@@H](NC(=O)c2cccnc2)[C@@H](CO)O1	1.2	inactive	–
CN(C)N1C(N)=C(C#N)C(c2ccc(Br)cc2)C2=C1CCCC2=O (centres undefined)	0.4	inactive	–
C[C@@H]1CN([C@@H](C)CO)C(=O)c2cc(NC(=O)C3CC3)ccc2O[C@H]1CN(C)C	1.9	inactive	–
Cc1nc(Nc2ccc3c(c2)OCCO3)c2nnn(Cc3ccccc3Cl)c2n1	18.1	–	21.9% (active)

SMILES	GFP+ MAC1+ double positive [%]	outcome	normalized GFP-positive differentiation
Cc1ccc2nc(NC(=O)CSc3nc(=O)n(CCCN(C)C)c4c3CCC4)sc2c1	1.3	inactive	–
CCN(CC)S(=O)(=O)c1ccc(N2CCOCC2)c(NC(=O)c2ccc(=O)n(C)n2)c1	0.1	inactive	–
CC1(C(=O)Nc2ccc3c(c2)OCCO3)CSCC(=O)N1CCOc1ccccc1 (centres undefined)	3.3	inactive	–
COc1cc(C=C(OC(C)=O)c2ccc3c(c2)OCO3)cc(OC)c1OC	0.8	inactive	–
Cc1ccc2nc(-c3ccccc3)c(CC3CCCCC3)n2c1	0.3	inactive	–
CC1(C)OC(=O)C2=C(C[C@@H](C3CCCCC3)O[C@@H]2c2ccc(Cl)cc2)O1	0.8	inactive	–
Cc1ccc(C)c(C(O)c2ncc(-c3cccc4ccccc34)[nH]2)c1 (centres undefined)	0.8	inactive	–
Cc1ccc2nc(-c3ccco3)c(Cc3cccc(Cl)c3)n2c1	0.9	inactive	–
Cc1ccc(Cl)c(OCC(=O)N2CCc3ccccc3C2)c1	0.3	inactive	–
Cc1cccnc1C(NC(=O)C1CCN(Cc2ccc(Cl)c(Cl)c2)CC1)c1ccc(Cl)cc1 (centres undefined)	0.8	inactive	–
CCOc1ccc(CC(=O)NCCS(=O)(=O)N2CCN(c3ccccc3)CC2)cc1	0.6	inactive	–
Cc1ccc2cccc([N+](=O)[O-])c2n1	0.8	inactive	–
COc1ccc(C2C3=C(CCCC3=O)N(CC(=O)O)C3=C2C(=O)CCC3)cc1	17.3	–	322% (active)
CCC(=O)c1ccc(OCC(=O)OCC(=O)NC2CCCCCC2)cc1	1.4	inactive	–
CCN1CCCC1CNC(=O)c1cc2c(=O)n(C)c3ccccc3c2n1C (centres undefined)	0.5	inactive	–
CCc1noc(C)c1C(=O)N1CCCC(N2CCN(c3ccc(F)cc3)CC2)C1 (centres undefined)	5.3	–	46.7% (active)
Cc1ccc(NC(=O)CCN2C(=O)c3ccccc3C2=O)cc1C	0.6	inactive	–
C[C@H](NC(=O)c1nc[nH]c1C(=O)NCC(=O)OC(C)(C)C)C(=O)OCc1ccccc1	0.8	inactive	–
COc1cc(NC(=O)c2cccs2)ccc1NC(=O)c1ccccc1Cl	0.6	inactive	–
Cc1cc(=O)oc(C)c1C(=O)NCc1ccc(F)cc1	9.2	inactive	–
Cc1ccc(S(=O)(=O)N2CCN(c3ccccc3)CC2)cc1C	0.5	inactive	–
COc1cccc(/C=C2\Sc3ccc(C(=O)NCC4CCCO4)cc3N(C)C2=O)c1 (centres undefined)	3.7	inactive	–

SMILES	GFP+ MAC1+ double positive [%]	outcome	normalized GFP-positive differentiation
Cc1ccc(/C=C2\SC(=S)N(CCC(=O)Nc3ccc(O)cc3)C2=O)cc1	17.3	–	264% (active)
O=C1C(Sc2cccc(F)c2)=C[C@@]2(O)CC[C@@H](O)[C@]1(Sc1cccc(F)c1)[C@H]2O	2	inactive	–
COc1cc(-c2noc(C3CCCN(S(=O)(=O)c4cccc(Cl)c4)C3)n2)cc(OC)c1OC (centres undefined)	16.1	–	28.5% (active)
CCOc1ccc(C(=O)Nc2ccc(S(=O)(=O)NCC3CCCO3)cc2)cc1OCC (centres undefined)	2.1	–	18.3% (active)
Cc1ccc(C2CC(c3cccc(NS(C)(=O)=O)c3)=NN2S(C)(=O)=O)cc1 (centres undefined)	0.5	inactive	–
Cc1cc2c(cc1C)N1C(=O)c3cc4ccccc4cc3NC(=O)C1C(=O)N2 (centres undefined)	1.5	inactive	–
Cc1ccc(S(=O)(=O)NC(=O)COc2ccccc2C)cc1	0.4	inactive	–
COc1ccc(S(=O)(=O)N2CCOCC2)cc1NC(=O)COc1ccccc1	0.8	inactive	–
CCC1CCCCN1C(=O)CSc1nc(C)cc(C)n1 (centres undefined)	1.8	inactive	–
CCC(C(=O)NCc1ccccc1)n1c(Cc2cc(F)cc(F)c2)nc2ccccc21 (centres undefined)	2	inactive	–
Cc1cc2oc3ccc(NCCC4CCCN4C)cc3c(=O)c2cc1C (centres undefined)	6.6	–	73.2% (active)
COC(=O)C1(C(=O)OC)C[C@H](c2ccccc2)N(Cc2ccccc2OC)[C@@H]1c1ccccc1	1.5	inactive	–
Cc1cc(=O)oc2c1c(C)nn2-c1ccc(Cl)cc1	0.3	inactive	–
Cc1ccc(-c2ccnc3[nH]n(-c4ccccc4)c(=O)c23)cc1	0.4	–	17.5% (active)
CCOc1ccc(Cn2nnc(C(=O)Nc3ccc(OC)cc3OC)c2N)cc1	12.5	–	38% (active)
O=C(Nc1cccc(NC(=O)c2ccccc2[N+](=O)[O-])c1)c1ccccc1Cl	0.4	inactive	–
COc1ccc(NC(=O)Cn2nnc(C(=O)NCCc3ccc(OC)c(OC)c3)c2N)cc1	1	inactive	–
CN(C(=O)COC(=O)c1ccc(Br)o1)c1c(N)n(Cc2ccccc2)c(=O)[nH]c1=O	0.6	inactive	–
O=C(C[C@H]1CC[C@@H](NC(=O)c2ccncc2)[C@@H](CO)O1)NCC1CC1	0.9	inactive	–
NC(c1csc(NC(=O)Nc2cccc(C(F)(F)F)c2)n1)C1CCCCC1 (centres undefined)	1.4	inactive	–
COc1ccc(-c2csc3ncnc(N4CCN(S(=O)(=O)c5ccccc5C#N)CC4)c23)cc1	1.7	inactive	–

Reference: PubChem BioAssay AID624256 (NMMLSC, 2012)
